From PubChem BioAssay (NCI)
Compounds without any hit were thinned out: in the full panel of roughly 83,000, 20% have a hit.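 Single-dose data. Exposure time 48 hours. Values below 10 considered active.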 Calls of active or inactive are those of the source.

How the values were obtained:
Test in all cases: NCI-60 one-dose screen, 48 h (100 = growth as untreated, 0 = no growth, -100 = all killed)
Conditions in all cases: 10 µM
[1] = test system: NCI-H226 lung
[2] = test system: NCI-H322M lung
[3] = test system: HOP-62 NSCLC
[4] = test system: NCI-H460 lung
[5] = test system: HOP-92 NSCLC
[6] = test system: A549/ATCC NSCLC
[7] = test system: 786-0 renal
[8] = test system: COLO 205 colon
[9] = test system: DU-145 prostate
[10] = test system: MALME-3M melanoma
[11] = test system: MDA-MB-231 breast
[12] = test system: SF-268 CNS
[13] = test system: SF-295 CNS
[14] = test system: SF-539 CNS
[15] = test system: UACC-257 melanoma
[16] = test system: M14 melanoma
[17] = test system: NCI-H522 lung
[18] = test system: K-562 leukemia
[19] = test system: RXF 393 renal

Measured: growth

CCOC(=O)/C(C#N)=C/c1cccc(C)c1
inactive: [1] 109% | [2] 95% | [3] 101% | [4] 103% | [5] 83.8% | [6] 95.5% | [7] 98.3% | [8] 119% | [9] 107% | [10] 96% | [11] 110% | [12] 94.1% | [13] 97.9% | [14] 95.1% | [15] 104% | [16] 97.4%

CSC[C@H](NC(=O)COc1cccc2cnccc12)C(=O)NC(Cc1ccccc1)C(O)C(=O)N1CSC[C@H]1C(=O)NC(C)(C)C (stereo partly specified)
inactive: [1] 105% | [2] 95.7% | [3] 110% | [4] 125% | [17] 72.3% | [6] 110% | [7] 80.3% | [8] 106% | [9] 98.9% | [18] 107% | [10] 105% | [11] 93.8% | [19] 100% | [12] 94.4% | [13] 97.4% | [14] 103% | [15] 106% | [16] 99.3%

C#CC(C(C)C)N(CCO)CCCC (stereo unspecified)
inactive: [1] 96.6% | [2] 107% | [3] 98.8% | [4] 101% | [17] 107% | [6] 95.8% | [7] 108% | [8] 108% | [9] 112% | [18] 102% | [10] 116% | [11] 113% | [19] 100% | [12] 102% | [14] 90.4% | [15] 97.4% | [16] 108%

COc1cc(C2c3cc4c(cc3C3OC(=O)C2C3CO)OCO4)cc(OC)c1OC (stereo unspecified)
active: [4] 0.82% | [17] -30.5% | [8] -92.4% | [9] -41.5% | [18] 8.48% | [13] 3.2% | [14] -7.04%
inactive: [3] 28.5% | [5] 45.7% | [6] 14.9% | [7] 14.4% | [10] 50.3% | [11] 30.3% | [19] 57.9% | [12] 30.3% | [15] 57% | [16] 12.1%

CC(C)=CC(=O)OC(=O)C=C(C)C
inactive: [1] 93.5% | [2] 104% | [3] 103% | [4] 106% | [7] 106% | [8] 113% | [9] 101% | [18] 99.1% | [10] 101% | [11] 99.6% | [19] 102% | [12] 103% | [13] 111% | [14] 105% | [16] 107%

CC(=O)c1ccc(N=C(C#N)C2=C(O)c3ccccc3C2=O)cc1
inactive: [2] 100% | [3] 100% | [4] 101% | [17] 78.6% | [7] 103% | [8] 111% | [9] 113% | [18] 85.5% | [10] 114% | [11] 106% | [12] 101% | [13] 102% | [14] 107% | [15] 94.2% | [16] 105%

COc1ccc(C2(O)CCCCC2)cc1
inactive: [1] 92.1% | [2] 105% | [3] 102% | [4] 105% | [5] 73.2% | [17] 99.7% | [6] 101% | [7] 98.5% | [8] 112% | [9] 112% | [18] 111% | [10] 105% | [11] 97% | [19] 103% | [12] 105% | [13] 105% | [14] 109% | [15] 99.1% | [16] 101%

CC(=O)c1cc2c(cc1F)C(C)(C)CCC2(C)C
inactive: [1] 96.9% | [2] 96.8% | [3] 112% | [4] 107% | [5] 88% | [6] 89% | [7] 103% | [8] 102% | [9] 108% | [18] 96.2% | [10] 123% | [11] 103% | [19] 113% | [12] 95.4% | [13] 120% | [14] 96.2% | [15] 96.3% | [16] 98.9%

O=C(O)CCCc1ccccc1
inactive: [1] 108% | [4] 115% | [5] 105% | [6] 102% | [7] 97.4% | [8] 110% | [9] 119% | [10] 118% | [11] 117% | [19] 113% | [12] 118% | [13] 110% | [14] 120% | [15] 104% | [16] 101%

c1ccc(CN2COc3c(ccc4c3OCN(Cc3ccccc3)C4)C2)cc1
active: [1] -9.91% | [4] 9.51% | [6] 6.93% | [7] -26% | [18] 3.62% | [11] 1.06% | [13] 0.773% | [14] -21.5% | [16] -0.269%
inactive: [2] 32.9% | [3] 26.2% | [17] 30.7% | [8] 12.7% | [9] 25.3% | [10] 28.4% | [12] 15.1% | [15] 12.1%

CC1CCCCN1C(=S)Nc1ccc(S(=O)(=O)N2CCCCC2)cc1 (stereo unspecified)
inactive: [2] 118% | [4] 97.1% | [17] 73% | [6] 101% | [7] 92.6% | [9] 106% | [18] 84.6% | [10] 130% | [11] 119% | [19] 109% | [12] 97.2% | [13] 79.2% | [14] 96.9% | [15] 105% | [16] 89.2%

CCOC(=O)c1[nH]c(C)c(C(C)=O)c1C
inactive: [1] 103% | [2] 101% | [3] 89.7% | [4] 103% | [5] 51% | [17] 83.8% | [6] 105% | [7] 83.5% | [8] 115% | [9] 93.7% | [18] 87.3% | [10] 95.7% | [11] 96.6% | [19] 97.3% | [12] 93.5% | [13] 92.6% | [14] 92.6% | [15] 98.3%

CCN(CC)C(=O)/C=C(/C)c1ccccc1
inactive: [1] 97.2% | [2] 106% | [3] 109% | [4] 104% | [5] 80.2% | [17] 107% | [6] 113% | [7] 101% | [8] 106% | [9] 117% | [18] 107% | [10] 111% | [11] 108% | [19] 96.7% | [12] 104% | [13] 100% | [14] 107% | [15] 110% | [16] 104%

NC(CSC(c1ccccc1)(c1ccccc1)c1ccccc1)C(=O)O (stereo unspecified)
inactive: [1] 87.6% | [2] 43.9% | [3] 44.5% | [4] 13.6% | [6] 25.7% | [7] 49.4% | [8] 23.2% | [9] 29.9% | [18] 14.5% | [10] 51.1% | [12] 43.3% | [14] 10.3% | [15] 52.3% | [16] 13.6%
active: [11] 4.8% | [19] 3.38%

C[N+](C)(C)C(=O)c1ccccc1
inactive: [1] 102% | [2] 118% | [3] 101% | [4] 119% | [5] 102% | [6] 101% | [7] 109% | [8] 109% | [9] 114% | [18] 117% | [10] 117% | [11] 97.5% | [19] 114% | [12] 98.2% | [13] 114% | [14] 98.9% | [15] 109% | [16] 95.2%

CC(=O)NCc1cc(C)c(C)cc1C
inactive: [1] 93.4% | [2] 92% | [3] 106% | [4] 104% | [7] 97.8% | [8] 94.2% | [9] 104% | [18] 94.2% | [10] 88.7% | [11] 110% | [19] 103% | [12] 95.7% | [13] 103% | [14] 102% | [16] 105%

CN(C)c1ccc(CNC(C(=O)c2ccccc2)c2ccccc2)cc1 (stereo unspecified)
inactive: [1] 101% | [2] 92.8% | [3] 75.5% | [4] 110% | [5] 78.9% | [17] 85.4% | [7] 109% | [8] 113% | [18] 94.8% | [10] 94.2% | [11] 107% | [12] 96.9% | [13] 98.1% | [14] 111% | [15] 94.9% | [16] 114%

Nc1ccccc1SC(CC(=O)c1ccccc1)c1c(Cl)cccc1Cl (stereo unspecified)
inactive: [1] 96.6% | [2] 91.8% | [3] 73.4% | [4] 84.8% | [7] 96.8% | [8] 91.8% | [9] 23.9% | [18] 12.4% | [10] 77.1% | [11] 86.6% | [19] 86.8% | [12] 56% | [13] 94.2% | [14] 101% | [16] 93%

C#CC(C)(O)c1ccc(Cl)cc1 (stereo unspecified)
inactive: [1] 78.2% | [2] 99.9% | [3] 84.6% | [4] 104% | [17] 91.4% | [6] 99.2% | [7] 95.5% | [8] 103% | [9] 112% | [18] 91.3% | [10] 125% | [11] 102% | [12] 103% | [13] 90.8% | [14] 96.3% | [15] 101% | [16] 98.8%

COc1ccc2c(c1)CCc1c-2n[nH]c1-c1[nH]nc2c1CCc1cc(OC)ccc1-2
inactive: [1] 82.7% | [2] 90.5% | [3] 66% | [4] 53.5% | [17] 34% | [6] 79% | [7] 64.7% | [8] 67.8% | [9] 86.2% | [18] 20.8% | [10] 46.6% | [19] 54.3% | [12] 86.2% | [13] 29.6% | [14] 31.8% | [15] 82.5% | [16] 36.1%

COc1ccc(C2OC(N)=C(O)C2=O)cc1OC (stereo unspecified)
inactive: [1] 97.5% | [4] 110% | [5] 98% | [17] 93.6% | [6] 118% | [7] 101% | [8] 125% | [9] 109% | [18] 94.6% | [10] 95.5% | [19] 110% | [12] 101% | [13] 99.9% | [14] 90.9% | [15] 106% | [16] 111%

CC(=O)c1ccc2c(ccc3ccccc32)c1
inactive: [1] 94% | [2] 105% | [3] 115% | [4] 101% | [17] 93.1% | [6] 95.3% | [7] 91% | [8] 111% | [9] 111% | [18] 90.5% | [10] 110% | [11] 105% | [12] 104% | [13] 99.3% | [14] 97.5% | [15] 108% | [16] 89.1%
